system: HepG2; test: GSK_TCMDC: Percent inhibition of human HepG2 cell line. Test compounds present at 10uM.; type: functional

Row | SMILES | Inhibition [%]
1 | CC1(C)N=C(N)N=C(N)N1c1ccc2ccccc2c1.Cl | 48
2 | N=C(N)Nc1nc(-c2cccc(NC(=O)Cc3ccccc3)c2)cs1 | 1
3 | COc1ccc(CN(C)Cc2cc(C(C)C)c(C)cc2O)cc1F | 1
4 | CCNC(=O)c1ccc2c(c1)c(C)c(C)n2Cc1ccc(F)cc1 | 25
5 | CCOc1cc(C(=O)N[C@@H](Cc2ccccc2)[C@H](O)CNC(C)(C)c2cccc(OC)c2)cc(N2CCCS2(=O)=O)c1 | 0
6 | COc1ccc2nc(C)cc(Nc3ccc(N4CCN(C)CC4)cc3)c2c1 | 1
7 | CC(C)c1ccc(NC(=O)c2ccc(C(=O)NCC3CCN(CC4CCCCC4)CC3)cc2)cc1.O=C(O)C(F)(F)F | 26
8 | OC[C@H](Nc1nc(C(Oc2ccccc2)c2ccccc2)nc2[nH]ncc12)c1ccccc1 (stereo not given in full) | 0
9 | CCCCN1CCN(CC(O)CNC(=O)Nc2ccc(Cl)cc2)CC1.O=C(O)C(F)(F)F (stereo not given) | 17
10 | Fc1cccc(Nc2nc(NCc3ccc(Cl)c(Cl)c3)nc(Nc3cccc(F)c3)n2)c1 | 0
11 | COc1ccc(-c2onc(C(F)(F)F)c2-c2ccc(Br)cc2)c(O)c1 | 7
12 | CCN(CC)CCN(Cc1ccc(-c2ccc(C(F)(F)F)cc2)nc1)C(=O)Cn1cc(Cc2cnn(C)c2)c(=O)n2nc(-c3ccccc3)cc12.O=C(O)C(O)C(O)C(=O)O | 35
13 | CN1CCc2ccc(NC(=O)Nc3ccc(Cl)c(Cl)c3)cc2C1 | 0
14 | CCCNCc1ccc(-c2ccc(CN(CCOC)C(=O)c3nn(-c4ccccc4)nc3C)cc2)nc1.O=C(O)C(F)(F)F | 18
15 | CCCCCc1ccc(N2C(N)=NC(N)=NC2(C)C)cc1.Cl | 59
16 | Cl.N#Cc1ccc2c(c1)CCN(CCC1CCC(NC(=O)c3ccc(-c4ccccc4)s3)CC1)CC2 (stereo not given) | 6
17 | CCCNC[C@@H](O)[C@H](Cc1ccccc1)NC(=O)c1cc(NCC)cc(N2CCCC2=O)c1 | 0
18 | CN(C)Cc1ccc(-c2cccc(NC(=O)c3cccc(Cl)c3)c2)cc1.O=C(O)C(F)(F)F | 18
19 | Cc1ccc(Nc2nc(NN=Cc3ccc(-c4ccc([N+](=O)[O-])cc4)o3)nc(N3CCOCC3)n2)cc1Cl | 12
20 | CCCCCCNc1c2ccccc2nc2ccccc12.Cl | 24

Row | SMILES | Inhibition [%]
21 | Cc1cc2nc(-c3cccc(C(=O)NC4CCN(Cc5ccccc5)CC4)c3)[nH]c2cc1C | 32
22 | COc1ccc2nc(C)cc(N/N=C/c3ccc([N+](=O)[O-])o3)c2c1 | 18
23 | CC(C)CCCC(C)(C)NC[C@@H](O)[C@H](Cc1ccccc1)NC(=O)c1cc(NC(C)C)cc(N2CCCCS2(=O)=O)c1.O=CO | 2
24 | Cc1nnc2c(NC(=O)NC3CCCC3)cc3cc(-c4ccc(CN5CCCCC5)cc4)ccc3n12 | 100
25 | COc1ccc2c(N/N=C/c3ccccc3[N+](=O)[O-])ccnc2c1 | 98
26 | COc1cc(F)c2nccc([C@@H](O)CN3CCC(NCc4ccc5c(n4)NC(=O)CS5)C(F)C3)c2c1.Cl (stereo not given in full) | 32
27 | Cn1cncc1-c1ccc2c(-c3ccsc3)cnc(N)c2c1 | 41
28 | Cc1cc(C)cc(NC(=S)NCCCCN2CCN(c3cccc(Cl)c3)CC2)c1 | 11
29 | CCN(CC)CCNC(=O)/C(=C/C=C/c1cc2cc(Cl)c(Cl)cc2[nH]1)OC | 30
30 | Cc1cccc2nc(-c3ccc(-c4ccc(CN5CCC(N)C5)cc4)s3)[nH]c12.O=C(O)C(F)(F)F (stereo not given) | 21
31 | COc1c(F)ccc2ncc(Cl)c(CCN3CCC(NCc4ccc5c(n4)NC(=O)CS5)CC3)c12.Cl | 30
32 | COc1c(C2CCN(CCCCNC(=O)c3cccc(-c4ccc(C(F)(F)F)cc4)c3)CC2)ccc2c1CCCC2 | 50
33 | CC(C)c1ccc(-c2noc(SCC(=O)N(C)c3ccc(F)cc3)n2)cc1 | 7
34 | O=C(Cc1ccc(F)cc1)NC1CCN(c2ccnc3cc(Cl)ccc23)C1.O=C(O)C(F)(F)F (stereo not given) | 0
35 | Cl.Nc1c2c(nc3ccc(C(=O)Nc4cc(I)c(O)c(I)c4)cc13)CCCC2 | 14
36 | CCC(Nc1noc(-c2c(-c3ccccc3)noc2C)n1)c1ccccc1 (stereo not given) | 4
37 | CC(C)Cn1cc(C2CCN(CCN3CCC(CNC(=O)c4ccc(-c5ccc(C#N)cc5)cc4)CC3)CC2)c2ccccc21 | 28
38 | CCc1nc2nc(C)cc(Nc3cc(C)cc(C)c3)n2n1 | 21
39 | CN1CCN(CC(=O)Nc2cccc(-c3ccc(-c4nc5cc(C(F)(F)F)ccc5[nH]4)s3)c2)CC1 | 36
40 | CC(C)(C)c1ccc(-c2csc(NC(=O)CC(c3ccccc3)c3ccccc3)n2)cc1 | 3

From ChEMBL document CHEMBL1157539, “Thousands of chemical starting points for antimalarial lead identification” (Nature, 2010)
